Source: PubChem BioAssay (Paczesny and Yang Labs, IUPUI and University of Michigan)
ST2 inh: blocks human ST2 binding to IL-33. AlphaLISA ST2-Fc/biotin-IL-33 interaction, 1 h. inhibition, % for hits at 17 µM. hit rate 2.3% among 78,000. AID 1259354; in the data active = inhibition above about 30%
Target sequence (Q01638 whole entry, looked up): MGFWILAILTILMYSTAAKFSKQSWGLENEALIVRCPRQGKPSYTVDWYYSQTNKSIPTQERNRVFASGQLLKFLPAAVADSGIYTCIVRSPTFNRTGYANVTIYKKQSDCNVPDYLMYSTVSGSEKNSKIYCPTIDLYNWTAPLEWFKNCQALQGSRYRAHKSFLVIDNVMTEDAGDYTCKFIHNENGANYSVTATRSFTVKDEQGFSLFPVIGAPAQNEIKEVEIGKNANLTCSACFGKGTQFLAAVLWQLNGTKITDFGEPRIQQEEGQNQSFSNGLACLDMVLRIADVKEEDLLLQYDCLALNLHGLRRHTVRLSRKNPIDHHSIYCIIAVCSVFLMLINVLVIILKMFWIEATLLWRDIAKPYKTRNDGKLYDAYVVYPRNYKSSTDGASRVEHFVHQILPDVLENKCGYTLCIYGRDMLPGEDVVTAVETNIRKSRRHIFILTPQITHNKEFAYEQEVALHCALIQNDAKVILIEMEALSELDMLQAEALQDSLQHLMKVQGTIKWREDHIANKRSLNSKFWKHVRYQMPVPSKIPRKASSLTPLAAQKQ
A number is an active result; 0 = inactive; ! = not active in a repeat. This excerpt belongs to a sample that is enriched for hits.

SMILES | ST2 inh
C/C(Cl)=C\CN1C(=O)C(=O)c2cccc(C)c21 | 54%
COc1cccc(C(=O)N2CCN=C2SCc2cccc(Cl)c2)c1OC | 0
Cc1[nH]c2ccc(CNC(=O)C3CC(=O)N(c4cccc(O)c4)C3)cc2c1C (stereo not given) | 0
O=c1oc2cc([N+](=O)[O-])ccc2nc1C=C(O)c1ccco1 | 0
COc1cc(C(=O)N2N=C(c3ccccc3)CC2c2ccc(N(C)C)cc2)cc(OC)c1OC (stereo not given) | 48%
O=C1C2C3CC(C(Br)C3Br)C2C(=O)N1c1ccc(F)cc1 (stereo not given) | 0
CC(=O)Nc1ccc(/C=C2/OC(=O)c3c2cc(C)[nH]c3=O)cc1 | 46%
CC1CCc2oc3cc([N+](=O)[O-])cc([N+](=O)[O-])c3c2C1 (stereo not given) | 59%
Cc1ccc(-n2nc3ccc(NC(=O)COc4ccccc4)cc3n2)cc1Cl | 0
CN1C[C@@H](N)C[C@H]1C(=O)NCc1cccc(-n2cccn2)c1 | 0
Cc1cc(C=C2C(=O)N(C)C(=O)N(C)C2=O)c(C)n1-c1ccc(Cl)c(Cl)c1 | 0
CC(=O)Nc1ccc(-c2nc3cc4sc(-c5ccc(NC(C)=O)cc5)nc4cc3s2)cc1 | 0
O=[N+]([O-])c1ccccc1OCC(O)CN1CCN(c2ccccc2F)CC1 (stereo not given) | 0
CN1C[C@@H](NC(=O)NCc2ccccc2)C[C@H]1c1nc(-c2ccccc2)no1 | 0
COc1ccc(-n2ncc3c2CC(C)(C)CC3NC(=O)c2cnsn2)cc1 (stereo not given) | 0
O=C(c1n[nH]c2c1CCC2)N1CCCC(c2n[nH]c(=O)n2-c2ccccc2)C1 (stereo not given) | 0
COc1ccccc1/C=C/C1=NC(=C\c2ccc(C)cc2)/C(=O)O1 | 38%
CCOc1ccc(N2CN=c3s/c(=C/c4cccs4)c(=O)n3C2)cc1 | 0
COc1ccc(S(=O)(=O)N=C2C=C(Nc3ccccc3)C(=O)c3ccccc32)cc1 | 85%
CN(C(=O)N1c2ccccc2Sc2ccccc21)c1ccccc1 | 0
OCC1(Cc2ccccc2)CCN(Cc2cc3ccccc3s2)CC1 | 0
CC(C)c1ccc(N2C(=O)C3C4C=CC(C4)C3C2=O)cc1 (stereo not given) | 0
Cc1nc(Cl)c(C(=O)NC(=O)NCCC(C)C)c(C)c1[N+](=O)[O-] | 0
CC(Cn1cnc2ccccc21)C(=O)O (stereo not given) | 0
O=S(=O)(NC(=NCc1ccccc1)c1ccc(F)cc1)c1ccccc1 | 0
SMILES | ST2 inh
Cc1c(Cl)cccc1NC(=O)c1cccc(Br)c1 | 0
Cc1sc2nc(SCC(=O)NCCO)nc(N)c2c1C | 0
Cc1ccc2c(C(=O)CN3CCOCC3)c(C)[nH]c2c1 | 32%
O=C(Nc1ccc2oc(-c3ccc(F)cc3)nc2c1)c1ccccc1 | 0
Nc1ccc2c(c1)OC1(CCCCC1)O2 | 37.0%
CC1CCN(C(=O)c2cc(Br)cc(Br)c2)CC1 | 0
C=CCOc1ccc(C(=O)N2CCOCC2)cc1 | 31%
O=c1/c(=C/c2ccco2)sc2n1CN(c1ccc([N+](=O)[O-])cc1)CN=2 | 0
COC(=O)c1cn(C(C)C)cc(C(=O)N2CCOC(C(F)(F)F)C2)c1=O (stereo not given) | 0
CNC(=O)CN1C(=O)/C(=C/c2ccccc2C)Sc2ccccc21 | 0
O=C1OC(Nc2ccc(Cl)cc2Cl)c2ccccc21 (stereo not given) | 0
O=C(CN1C(=O)/C(=C\c2cccc(Cl)c2)Sc2ccccc21)NCCc1ccccc1 | 0
CCOc1ccc(C2C(C(=O)OCCOC)=C(C)NC3=C2C(=O)C(C(=O)OC)C(C)C3)cc1 (stereo not given) | 0
Cc1cc(C)c(S(=O)(=O)N2CCCC2=O)c(C)c1 | 0
Cc1csc2ncc(C(=O)Nc3ccon3)c(=O)n12 | 97%!
CC1CC(=O)C2=C(C1)OC(N)=C(C#N)C2c1cccc(F)c1 (stereo not given) | 0
COc1ccccc1/C=C/C1=NC(=C\c2ccc(Cl)c(Cl)c2)/C(=O)O1 | 0
COc1ccccc1-c1cccc(C(=O)NCCN2CCOC2=O)c1 | 31%
COc1ccc(NC(=S)N[C@H]2C[C@H]3C(=O)NC[C@@H](CCC(=O)NC4CC4)N3C2)cc1 | 0
COc1cccc(-c2nc3ccccc3[nH]2)c1 | 0
O=[N+]([O-])c1ccc(S(=O)(=O)N2CCN(c3ccccn3)CC2)cc1 | 0
COC(=O)c1cccc(NC(=S)N[C@H]2CO[C@H]3[C@@H]2OC[C@@H]3n2nnnc2Oc2cccc(N(C)C)c2)c1 | 0
CCOC(=O)c1sc(NC(=O)c2cc(=O)c3ccccc3o2)nc1-c1ccccc1 | 0
COCCNC(=O)c1ccc2c(Cl)c3c(nc2c1)CCCC3 | 0
Cc1ccc(-n2c3c(cc(C(=O)Nc4cccc(C)n4)c2=O)C(=O)CC(C)(C)C3)cc1 | 0
SMILES | ST2 inh
CC(C)[C@@H](C)n1c(CCc2ccccc2)n[nH]c1=O | 0
COc1ccc(Br)cc1C1C(C#N)=C(N)Oc2c1c(C)nn2-c1ccccc1 (stereo not given) | 0
COc1cccc(C2NC(=O)NC3=C2CCc2ccccc23)c1 (stereo not given) | 0
O=c1ccn(-c2ccccc2)[nH]1 | 0
COc1ccc(NC(=O)C2=C(C)NC(=O)NC2c2ccccc2C)cc1 (stereo not given) | 0
CCOc1ccc(C(=O)Nc2cccc(Cl)c2)cc1Br | 0
COc1ccc(C(=O)Nc2cccc(NC(=O)c3ccccc3Cl)c2)cc1Br | 59%
C=CCc1cc(OC)c(O)c(-c2cc(CC=C)cc(OC)c2O)c1 | 41.0%
CCO[C@]1(O)CC(n2cc([N+](=O)[O-])nc2C)[C@H]2CO[C@@H]1O2 (stereo not given in full) | 0
CN(Cc1c[nH]c2ccccc12)CC1CCN(CCc2cccc(F)c2)CC1 | 0
COc1ccc(C(=O)N2CCC(C(=O)Nc3ccc(Cl)cc3Cl)CC2)cc1 | 0
CCCCOc1ccc(NC(=O)c2ccccc2F)cc1 | 0
CCOC(=O)c1c(C)n(CCOc2ccccc2Cl)c2ccc(O)cc12 | 0
NC(=O)CC[C@H](N)C(=O)O | 0
Cc1noc([C@@H]2C[C@H](NS(=O)(=O)c3ccc(C#N)cc3)CN2C)n1 | 0
COc1ccc(-c2cc(C(F)(F)F)nc(-n3cc(C)cn3)n2)cc1 | 0
Cc1ccc(C(=O)Nc2ccc3c(c2)ncn3-c2ccc(C)cc2)cc1 | 0
Cn1c(SCC(=O)NCCO)nc2sc3c(c2c1=O)CCCC3 | 0
COc1ccc(/C=c2\sc3n(c2=O)CN(c2ccc(C(C)=O)cc2)CN=3)cc1 | 0
COc1ccc(/C=C2\C(=O)Nc3ccc(Br)cc32)cc1O | 0
Cc1ccc(NCC(=O)c2ccc([N+](=O)[O-])cc2)cc1 | 36%
CC1CCCCN1CCNS(=O)(=O)c1ccc2c(c1)c(=O)n(C)c(=O)n2C (stereo not given) | 0
CS(=O)(=O)N1CCC(NCCSc2cn[nH]n2)CC1 | 0
COc1ccc2nc3oc(C(=O)Nc4ccc5c(c4)OCCO5)cc3cc2c1 | 36%
O=C1Nc2ccccc2C(O)(C(=O)NCc2cccs2)N1c1ccc(Cl)cc1 (stereo not given) | 0
COc1ccccc1OC(C)(C)C(=O)N1CCOC2(CNCCOC2)C1 (stereo not given) | 0
CCOc1ccc(S(=O)(=O)N=C2C=C(Nc3ccc(OC)cc3)C(=O)c3ccccc32)cc1 | 93%
O=Cc1cccn1-c1ncnc2sc3c(c12)CCCC3 | 0
